The list is not random: actives were taken first. Their share in the collection is about 8.2%.
KB-3-1 tox – KB-3-1 parental cell cytotoxicity; KB-3-1 viability, CellTiter-Glo ATP luminescence, 72 h; actives 1.4% (n = 400,000); Potency, µM (titrated, usually from 46.1 µM), most hits filed as cytotoxic; note: nearly all actives have a fitted effect of over 60% in size
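72 h, 37 °C compound treatment of KB-3-1 parental cells; CellTiter-Glo added, 10 min, luminescence read. Data corrected against DMSO-only plates and normalized before curve fitting.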
ELG1 repair inh – blocks ELG1-dependent DNA repair in HEK293T cells. Potency, µM (highest dose often 46.1 µM), usual class: inhibitors. HEK293T ELG1-luciferase reporter, luminescence, 16 h; DNA damage induced by 5-fluorouridine. actives 2.3% (n = 330,000). AID 504467; note: nearly all actives have a fitted effect of over 55% in size
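Step one: seed 2,000 cells per well. Step two: pin-transfer compound or DMSO alongside 5-fluorouridine. Step three: incubate 16 hr, 37 °C, 5% CO2. Step four: add ONE-Glo, wait 30 min, read luminescence.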
SW480 rereplic – DNA re-replication induction in SW480 cells; SW480 DNA re-replication, Hoechst DNA content imaging, 48 h; Potency, µM (titrated, usually from 46.1 µM), actives largely listed as activators; actives 1.8% (n = 340,000); AID 624297; note: nearly all actives have a fitted effect of over 55% in size
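Readout is total intensity of Hoechst-stained nuclei, excited at 405 nm and collected at 500-530 nm. Compound treatment lasted 48 hr at 37 C in 5% CO2 before staining.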
MCF10A rereplic – induces DNA re-replication in MCF 10a normal breast cells; MCF 10A DNA re-replication, Hoechst nuclear intensity, 48 h; Potency, µM (top dose mostly 46.1 µM), actives largely listed as activators; actives 2.9% (n = 350,000); note: nearly all actives have a fitted effect of over 50% in size
KB-V1 cytotox – KB-V1 MDR subline cytotoxicity; KB-V1 MDR cells viability, CellTiter-Glo, 72 h; Potency, µM (titrated, usually from 46.1 µM), most hits filed as cytotoxic; actives 3.4% (n = 400,000); AID 1347076; note: nearly all actives have a fitted effect of over 60% in size
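Potencies derive from concentration-effect curves fitted to normalized luminescence (CellTiter-Glo) of KB-V1 cells treated for 72 h at 37 degrees C in phenol-red-free DMEM containing 10% FBS.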
Large screens that a line does not name were inactive; ! = repeats disagree. Calls come from the whole dose curve; as a rule, active = well fitted curve in the direction sought with a large enough effect; inconclusive = small, poorly fitted or top-dose-only effect, or another doubt; inactive = no such curve, though single readings can be large; an effect the other way counts as inactive or inconclusive.

CCn1cc(CNC(=O)c2cc(COc3ccc(F)cc3Cl)on2)cn1	KB-3-1 tox inconclusive, SW480 rereplic 18.4µM, MCF10A rereplic inconclusive, KB-V1 cytotox inconclusive
COc1ccccc1N(C)C(=O)Cn1c(=O)oc2cc(S(=O)(=O)N3CCCC3)ccc21	none (no result: ELG1 repair inh, SW480 rereplic, MCF10A rereplic)
COc1nc(OC)nc(Oc2ccc(Cl)cc2[N+](=O)[O-])n1	none
COc1ccc(NC(=O)c2[nH]c(C)c(C(C)=O)c2C)cc1	KB-3-1 tox inconclusive, ELG1 repair inh inconclusive, KB-V1 cytotox inconclusive
COc1ccc(N2C(c3cc(OC)cc(OC)c3)=Cc3ccccc3C2CC(C)=O)cc1 (centres undefined)	KB-3-1 tox 23µM (no result: ELG1 repair inh, SW480 rereplic, MCF10A rereplic)
COCc1ccccc1C1=CC(=O)C[C@H](c2ccc(OC)cc2)C1	MCF10A rereplic inconclusive
O=C(COc1ccccc1)Nc1nc(-c2cccs2)cs1	none
O=C(CCc1nc2ccccc2c(=O)[nH]1)Nc1cc(Cl)ccc1N1CCCC1	KB-V1 cytotox 14.6µM
COc1cccc(-c2nc(CS(=O)(=O)CC(=O)NCCc3cc(OC)ccc3OC)c(C)o2)c1	KB-3-1 tox inconclusive, ELG1 repair inh 21µM, KB-V1 cytotox inconclusive
O=C(NCc1ccc(Cl)nc1)c1ccc2nc([C@@H]3O[C@H](CO)[C@H](O)[C@H](O)[C@H]3O)[nH]c2c1	none (no result: ELG1 repair inh, SW480 rereplic, MCF10A rereplic)
O=C(N/N=C/c1c(O)ccc2ccccc12)c1cccc(C(F)(F)F)c1	KB-3-1 tox inconclusive, ELG1 repair inh inconclusive, SW480 rereplic inconclusive, MCF10A rereplic 4.6µM
COc1ccc(C(=O)Cn2nc(CNc3ccc(Br)cc3)[n+]3c2CCCCC3)cc1	KB-3-1 tox 21µM, MCF10A rereplic inconclusive
CCc1ccc2c(c1)c(=O)c(C(=O)c1ccc(C)cc1)cn2CC(=O)Nc1ccc2c(c1)OCCO2	KB-V1 cytotox inconclusive (no result: ELG1 repair inh, SW480 rereplic, MCF10A rereplic)
CN(CC(=O)Nc1ccc(Cl)c(C(F)(F)F)c1)C(=O)c1ccc(N2CCOCC2)c([N+](=O)[O-])c1	ELG1 repair inh inconclusive, MCF10A rereplic inconclusive
CCc1c(C(=O)NCCc2cccc(C)c2)[nH]c(C)c1C(C)=O	KB-3-1 tox inconclusive, MCF10A rereplic inconclusive, KB-V1 cytotox 11.6µM
CN(C)c1ccc(/C=C/c2ccnc3ccccc23)cc1N	none (no result: ELG1 repair inh, SW480 rereplic, MCF10A rereplic)
COc1ccc(C(=O)NCCS(=O)(=O)N(C)C2CCCCC2)cc1	KB-V1 cytotox 18.4µM
COc1ccc(C(C(=O)NC2CCCCC2)N(C(=O)CCl)c2ccc(Cl)cc2)cc1 (centres undefined)	KB-3-1 tox 5.8µM, ELG1 repair inh inconclusive, SW480 rereplic inconclusive, MCF10A rereplic inconclusive, KB-V1 cytotox inconclusive
CCOC(=O)N1CCN(S(=O)(=O)c2ccc(C)cc2)C1c1ccc(OC)cc1 (centres undefined)	ELG1 repair inh inconclusive
N#Cc1cccc(NC(=O)Cn2cnc(S(=O)(=O)N3CCCCC3)c2)c1	none
CCN(CC)S(=O)(=O)c1cc(NC(=O)Cn2cnc3ccccc3c2=O)ccc1C	ELG1 repair inh inconclusive
CCSc1nc(C)c(C)c(=O)[nH]1	none
CCCCCN(C(=O)CCC(=O)OCc1ccc(C(C)C)cc1)c1c(N)n(CCCC)c(=O)[nH]c1=O	MCF10A rereplic 23µM
C=C[C@H](CC(C)C)N(Cc1ccccc1)S(=O)(=O)N(Cc1ccccc1)[C@@H](C=C)CC(C)C	MCF10A rereplic 9.2µM
COc1cc(C(=O)Nc2ccc3oc(-c4cccnc4)nc3c2)cc(OC)c1OC	ELG1 repair inh 23µM, MCF10A rereplic inconclusive, KB-V1 cytotox 15µM
COc1cccc(CNC(=O)COC(=O)c2c(C)nn(-c3ccccc3)c2Cl)c1	ELG1 repair inh 23µM
Cc1c2c(n3c(nc4ccccc43)c1C#N)N(CCCN(C)C)CC2	SW480 rereplic 9.2µM, MCF10A rereplic 15µM, KB-V1 cytotox inconclusive
CCCCCOC(=O)c1[nH]c2c(c1C)C(=O)CC(c1ccco1)C2 (centres undefined)	KB-3-1 tox inconclusive, SW480 rereplic 0.12µM, MCF10A rereplic inconclusive, KB-V1 cytotox 0.0082µM
Cc1ccc(CN2CCN(/N=C/c3ccc(C)s3)CC2)c(C)c1	SW480 rereplic 16µM, KB-V1 cytotox 16µM
CCN(CC)CCOc1ccc(-c2nc3cc(Cl)ccc3s2)cc1	SW480 rereplic 19µM, MCF10A rereplic 24µM (no result: KB-3-1 tox, ELG1 repair inh, KB-V1 cytotox)
O=C(CN1C(=O)CCC1=O)c1ccc(-c2ccccc2)cc1	ELG1 repair inh inconclusive
CC(C)c1cc(C(=O)NNC(=S)NCc2ccco2)c(O)c(C(C)C)c1	ELG1 repair inh 18µM, MCF10A rereplic inconclusive
COc1cc2ncc3c(-c4ccc(C)cc4)nn(-c4ccc(F)cc4F)c3c2cc1OC	none (no result: ELG1 repair inh, SW480 rereplic, MCF10A rereplic)
OCC[C@@H]1C[C@H](O)[C@@H](O)[C@]2(OCc3cc(Cl)ccc32)O1	none (no result: ELG1 repair inh, SW480 rereplic, MCF10A rereplic)
COc1ccc(S(=O)(=O)N2CCCCC2)cc1NC(=O)C1COc2ccccc2O1 (centres undefined)	ELG1 repair inh 18µM, KB-V1 cytotox inconclusive
C[S+](C)CC[C@H](N)C(=O)O	none (no result: KB-3-1 tox, ELG1 repair inh, KB-V1 cytotox)
O=C(Nc1cccc(-c2nc3cc(Cl)ccc3o2)c1)c1ccc(F)cc1	none (no result: ELG1 repair inh, SW480 rereplic, MCF10A rereplic)
O=C(CN(C(=O)c1cc2c(s1)CCC2)C1CCCC1)NCc1cccs1	ELG1 repair inh inconclusive, MCF10A rereplic inconclusive
Cn1c(SCC(=O)NNC(=O)c2ccccc2Br)nnc1C(F)(F)F	none
COc1cccc(CNC(=O)COC(=O)C2CCN(c3ccc(C(F)(F)F)cn3)CC2)c1	none
CCOc1ccc(NC(=O)Cn2cc(C(=O)c3ccc(C)c(C)c3)c(=O)c3cc(F)ccc32)cc1	none (no result: ELG1 repair inh, SW480 rereplic, MCF10A rereplic)
COc1ccc(OC)c(C2CC(=O)c3c([nH]c(C(=O)OC(C)C)c3C)C2)c1 (centres undefined)	KB-3-1 tox 0.461µM, ELG1 repair inh inconclusive, SW480 rereplic 3.66µM, MCF10A rereplic inconclusive, KB-V1 cytotox 0.517µM
COc1ccc(S(=O)(=O)N2CCN(C(=O)NC3CCCCC3)CC2)cc1OC	KB-V1 cytotox 16µM
COc1cc2c(cc1OC)CN(c1ccc(C(F)(F)F)cn1)CC2	ELG1 repair inh inconclusive, SW480 rereplic inconclusive, MCF10A rereplic 16µM, KB-V1 cytotox inconclusive
CCCN(CCC)c1nc(Cl)nc(NCCN2CCOCC2)n1	ELG1 repair inh 23µM
COc1ccc(CCC(=O)NO)cc1	KB-V1 cytotox inconclusive (no result: ELG1 repair inh, SW480 rereplic, MCF10A rereplic)
Cc1cc2c(cc(C(=O)OC(C(=O)NCc3ccco3)C(C)C)n2C)o1 (centres undefined)	ELG1 repair inh 23µM, KB-V1 cytotox inconclusive
CCOc1ccc(-n2c(=O)c3c4c(sc3n(CC(=O)Nc3cccc(C(F)(F)F)c3)c2=O)CCCCC4)cc1	none (no result: ELG1 repair inh, SW480 rereplic, MCF10A rereplic)
CCOc1ccc(Oc2ccccc2NC(=O)CCc2nc3ccccc3c(=O)[nH]2)cc1	KB-V1 cytotox inconclusive (no result: ELG1 repair inh, SW480 rereplic, MCF10A rereplic)
CCN(CC)S(=O)(=O)c1ccc(OC)c(NC(=O)c2cc3c(=O)n4ccccc4nc3s2)c1	MCF10A rereplic 16µM

High-throughput results as filed in PubChem.
